# Laboratory results published in PubChem BioAssay (EPA / NIEHS).
# Records with an inconclusive call do not appear. Calls of active or inactive are those of the source. Rule for the calls: active = hit-call score of the fitted dose curve at least 0.9, where 1 is the maximum; inconclusive = response in the unintended direction; inactive = score below 0.9.
# Key:
# [1] = ACEA_ER_AUC_viability: ACEA Biosciences xCELLigence Real-Time Cell Analysis on Estrogen Receptor Agonism for Viability (AID 2283782);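 note: hit means loss of impedance signal meaning reduced cell growth or viability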
# How it was run: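 Read-out: real-time electrical impedance (RT-CES) area under curve, loss of signal taken as reduced viability, normalized to DMSO baseline. T-47D cells, charcoal-stripped serum medium, compounds up to 100 uM final, continuous exposure, 80 h.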
# [2] = target: Estrogen receptor (Homo sapiens) (UniProt P03372); assay: ATG_hERa_XSP1: Attagene TRANS-FACTORIAL Multi-Species (XSP1) HepG2 Assay for human Estrogen Receptor (ESR1) (AID 2283780)
# How it was run: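 Reporter transcripts from multiplexed GAL4-UAS units driven by NR-Gal4 chimeras in transiently transfected HepG2 were measured by RT-PCR with capillary electrophoresis 24 h post-dose, with 3 nM 6-alpha-fluorotestosterone present; gain-of-signal relative to DMSO.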
# [3] = tested on: turtle Estrogen Receptor (ESR1), gene 101933533; assay: ATG_trERa_XSP1: Attagene TRANS-FACTORIAL Multi-Species (XSP1) HepG2 Assay for turtle Estrogen Receptor (ESR1) (AID 2283781)
# How it was run: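 Transfect HepG2 with reporter units → dose chemical 24 h (medium has 3 nM 6-alpha-fluorotestosterone) → isolate RNA, RT-PCR → FAM primer extension, HpaI digest → capillary electrophoresis; gain of signal vs DMSO.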
# [4] = target: AR (gene 367) (UniProt P10275); assay: ACEA_AR_agonist_80hr: ACEA Biosciences xCELLigence Real-Time Cell Analysis on Androgen Receptor Agonism for Proliferation (AID 2283783);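 note: hits increase impedance growth signal above DMSO baseline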
# Method: ACEA_AR_agonist is a cell-based, single-readout assay that uses 22Rv1, a human prostate cancer cell line, with measurements taken at 80 hours after chemical dosing in a 384-well plate, although TO5 and TO6 (mc0.srcf) used a 96-well plate. Differences in plate size can be ignored given data normalization.ACEA_AR_agonist_80hr is one of two assay component(s) measured or calculated from the ACEA_AR assay. It is designed to make measurements of real-time cell-growth kinetics, a form of growth reporter, as detected with electrical impedance signals by Real-Time Cell Electrode Sensor (RT-CES) technology.Data from the assay component ACEA_AR_agonist_80hr was analyzed in the positive analysis fitting direction relative to DMSO as the negative control and baseline of activity. Using a type of growth reporter, measures of the cells for gain-of-signal activity can be used to understand the signaling at the pathway-level as they relate to the geneAR Furthermore, this assay endpoint can be referred to as a primary readout, because this assay has produced multiple assay endpoints where this one serves a signaling function. To generalize the intended target to other relatable targets, this assay endpoint is annotated to the nuclear receptor intended target family, where the subfamily is steroidal.
# The xCELLigence system Multi-E-Plate stations were used to measure the time-dependent response to chemicals. Each compound was tested in an eight-point, 1:4 serial dilution series starting at a maximum final concentration of 100 uM. A maximum starting concentration of 0.5% DMSO was present in the 100 uM chemical samples and was diluted along with the test article dilution series. The screen was performed in biological duplicate using two separate, 96-well, E-Plates 96 for each dilution series (n = 2). Positive controls (MG132 and testosterone) and a negative control (assay media) were tested in quadruplicate on each testing plate. […] Reference compounds were tested with 8 concentrations with 1:5 serial dilutions. All screening was carried out by ACEA Biosciences, Inc. (San Diego, CA). 22Rv1 cells purchased from ATCC were maintained in media supplemented with 10% fetal bovine serum (FBS). Before screening, 22Rv1 cells were preconditioned in assay medium. Cells were then detached and seeded in E-Plates 96 in assay medium. After overnight monitoring of growth once every hour, compounds were added to […] cells and remained in the medium until the end of the experiment. Cellular responses were then recorded once every 5 min for the first 5 h, and once every hour for an additional 100 h.
# [5] = STM_H9_NormalizedViability: Cytotoxicity Assessment at 120 hours in the Stemina devTOX quickPredict H9 human embryonic stem cell (hESC)-based Assay (AID 2283784)
# How it was run: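 CellTiter-Fluor RFU, background-subtracted, expressed relative to 0.1% DMSO neutral control by plate. Pluripotent H9 cells; treatment with daily re-dosing. Plates carried 1uM methotrexate (positive) and 5 nM methotrexate (negative) references.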
# [6] = target: AR (gene 367) (UniProt P10275); assay: ACEA_AR_antagonist_80hr: ACEA Biosciences xCELLigence Real-Time Cell Analysis on Androgen Receptor Antagonism for Proliferation (AID 2283787);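 note: hits lower the impedance growth signal relative to DMSO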
# How it was run: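 Measures real-time proliferation of 22Rv1 prostate cancer cells by electrode impedance at 80 hours after dosing. Test articles ran at eight concentrations (1:4 steps, top 100 uM final) in biological duplicate.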
# [7] = tested on: turtle Androgen Receptor (AR), gene 101947425; assay: ATG_trAR_XSP1: Attagene TRANS-FACTORIAL Multi-Species (XSP1) HepG2 Assay for turtle Androgen Receptor (AR) (AID 2283786)
# How it was run: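 Partial androgen stimulation is provided by 3 nM 6-alpha-fluorotestosterone in a multi-species trans-factorial panel expressing a turtle AR–GAL4 fusion in HepG2. After 24 h, reporter mRNA is measured by RT-PCR and capillary electrophoresis and fitted upward against DMSO.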
# [8] = target: Estrogen receptor beta (Homo sapiens) (UniProt Q92731); assay: ATG_hERb_XSP1: Attagene TRANS-FACTORIAL Multi-Species (XSP1) HepG2 Assay for human Estrogen Receptor (ESR2) (AID 2283788)
# How it was run: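 Transient MRTU transfection of HepG2; ERβ–GAL4 TRANS format; 24 h dosing; 3 nM 6α-fluorotestosterone co-added; RNA → RT-PCR → 6-FAM primer extension → CE; activity vs DMSO.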
# [9] = ATG_M_06_XSP1: Attagene TRANS-FACTORIAL Multi-Species (XSP1) HepG2 Assay for M06 Transcription Factor (Internal Marker) (AID 2283790)
# How it was run: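 This background-control readout tracks M06 reporter mRNA, measured by RT-PCR and capillary electrophoresis. HepG2 cells transiently carrying the GAL4-UAS reporter panel were dosed for 24 h with 3 nM 6-alpha-fluorotestosterone added for partial AR stimulation; increases were scored relative to DMSO.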
# AR (gene 367), sequence (P10275 whole entry, looked up): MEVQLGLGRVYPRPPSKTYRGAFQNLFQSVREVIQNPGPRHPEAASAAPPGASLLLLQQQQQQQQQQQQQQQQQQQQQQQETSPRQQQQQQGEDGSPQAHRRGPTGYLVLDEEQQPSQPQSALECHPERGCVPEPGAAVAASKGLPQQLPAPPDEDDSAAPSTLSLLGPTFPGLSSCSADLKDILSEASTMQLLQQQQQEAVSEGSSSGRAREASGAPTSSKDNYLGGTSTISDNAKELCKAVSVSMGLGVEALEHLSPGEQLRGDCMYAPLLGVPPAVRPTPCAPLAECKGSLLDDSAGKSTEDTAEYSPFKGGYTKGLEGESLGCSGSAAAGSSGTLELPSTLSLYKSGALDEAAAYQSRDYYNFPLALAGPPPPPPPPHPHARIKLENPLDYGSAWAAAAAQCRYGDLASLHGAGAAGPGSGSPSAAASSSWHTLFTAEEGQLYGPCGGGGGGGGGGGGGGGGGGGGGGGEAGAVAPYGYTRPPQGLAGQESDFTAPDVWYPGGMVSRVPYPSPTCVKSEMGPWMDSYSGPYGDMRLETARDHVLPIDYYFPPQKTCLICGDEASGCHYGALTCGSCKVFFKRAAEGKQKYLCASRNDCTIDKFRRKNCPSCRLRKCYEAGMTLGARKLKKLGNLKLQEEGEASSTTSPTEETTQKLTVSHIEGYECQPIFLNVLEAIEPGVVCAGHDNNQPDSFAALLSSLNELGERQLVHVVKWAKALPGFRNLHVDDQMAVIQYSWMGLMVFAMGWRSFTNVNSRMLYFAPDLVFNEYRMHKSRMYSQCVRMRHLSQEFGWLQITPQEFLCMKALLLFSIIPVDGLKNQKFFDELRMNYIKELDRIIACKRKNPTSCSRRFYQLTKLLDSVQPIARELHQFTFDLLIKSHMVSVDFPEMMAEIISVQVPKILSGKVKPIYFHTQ
# Estrogen receptor (Homo sapiens), sequence (P03372 whole entry, looked up, the tested form may be a part): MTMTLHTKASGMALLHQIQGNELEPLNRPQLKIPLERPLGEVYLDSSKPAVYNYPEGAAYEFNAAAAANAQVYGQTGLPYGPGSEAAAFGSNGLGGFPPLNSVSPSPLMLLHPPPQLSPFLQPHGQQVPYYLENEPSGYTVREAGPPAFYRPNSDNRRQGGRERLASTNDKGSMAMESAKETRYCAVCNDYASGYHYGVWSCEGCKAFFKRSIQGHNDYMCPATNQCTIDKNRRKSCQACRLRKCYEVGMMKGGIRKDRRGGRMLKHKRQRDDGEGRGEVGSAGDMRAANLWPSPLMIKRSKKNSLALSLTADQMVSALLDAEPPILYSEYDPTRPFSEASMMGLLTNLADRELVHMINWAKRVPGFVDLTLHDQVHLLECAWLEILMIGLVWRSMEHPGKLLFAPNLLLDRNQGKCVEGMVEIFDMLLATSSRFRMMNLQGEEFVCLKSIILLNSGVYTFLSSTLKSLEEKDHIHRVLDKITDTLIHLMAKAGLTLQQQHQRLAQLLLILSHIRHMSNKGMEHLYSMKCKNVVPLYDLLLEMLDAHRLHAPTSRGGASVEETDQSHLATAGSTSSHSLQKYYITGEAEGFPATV
# Estrogen receptor beta (Homo sapiens), sequence (Q92731 whole entry, looked up, the tested form may be a part): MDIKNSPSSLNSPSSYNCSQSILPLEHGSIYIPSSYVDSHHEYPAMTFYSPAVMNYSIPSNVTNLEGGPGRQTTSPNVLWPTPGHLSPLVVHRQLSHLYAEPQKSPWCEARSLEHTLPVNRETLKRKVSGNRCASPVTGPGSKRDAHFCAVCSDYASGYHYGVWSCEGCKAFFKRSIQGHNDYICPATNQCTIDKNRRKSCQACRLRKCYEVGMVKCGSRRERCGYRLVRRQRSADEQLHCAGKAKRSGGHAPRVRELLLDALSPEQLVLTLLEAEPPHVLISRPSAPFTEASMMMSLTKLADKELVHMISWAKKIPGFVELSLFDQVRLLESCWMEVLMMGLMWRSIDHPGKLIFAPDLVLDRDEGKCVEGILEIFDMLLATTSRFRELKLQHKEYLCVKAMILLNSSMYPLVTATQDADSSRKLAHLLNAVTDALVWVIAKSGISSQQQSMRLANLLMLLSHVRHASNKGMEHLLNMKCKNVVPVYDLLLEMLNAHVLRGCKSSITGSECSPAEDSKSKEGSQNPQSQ
structure (smiles),measurement,setting,value
CC(C)N1C(=O)c2ccccc2NS1(=O)=O,outcome,[1],inactive
CSC(=O)c1c(C(F)F)nc(C(F)(F)F)c(C(=O)SC)c1CC(C)C,AC50,[2],6.12 µM (active)
same,outcome,[3],inactive
same,AC50,[1],81.2 µM (active)
CNC(=O)N(C)c1nnc(C(C)(C)C)s1,outcome,[1],inactive
CC1(C)C(C(=O)OC(C#N)c2cccc(Oc3ccccc3)c2)C1(C)C (stereo not given),AC50,[1],89.4 µM (active)
CC(C)Oc1cccc(NC(=O)c2ccccc2C(F)(F)F)c1,outcome,[1],inactive
COc1cc(Cl)c(OC)cc1Cl,outcome,[1],inactive
CCCCC(O)(Cn1cncn1)c1ccc(Cl)cc1Cl (stereo not given),AC50,[1],75.5 µM (active)
same,outcome,[4],inactive
same,AC50,[5],78.3 µM (active)
same,AC50,[6],57.3 µM (active)
CCCCOCN(C(=O)CCl)c1c(CC)cccc1CC,AC50,[1],87.6 µM (active)
same,AC50,[4],10.5 µM (active)
same,AC50,[6],75.7 µM (active)
O=P(O)(O)CCCl,outcome,[1],inactive
CC(C)=CC1C(C(=O)OCc2coc(Cc3ccccc3)c2)C1(C)C (stereo not given),AC50,[1],84 µM (active)
Nc1cnn(-c2ccccc2)c(=O)c1Cl,outcome,[1],inactive
COC(=O)NS(=O)(=O)c1ccc(N)cc1,outcome,[1],inactive
Nc1c(Cl)c(Cl)nc(C(=O)O)c1Cl,outcome,[1],inactive
CCOc1cc(C(C)(C)C)ccc1C1COC(c2c(F)cccc2F)=N1 (stereo not given),AC50,[1],51.2 µM (active)
same,outcome,[4],inactive
same,AC50,[6],13.2 µM (active)
CNC(=O)Oc1cccc2ccccc12,outcome,[1],inactive
O=C(O)c1c(Cl)ccc2cc(Cl)cnc12,outcome,[1],inactive
CCSC(=O)N1CCCCCC1,outcome,[1],inactive
COCc1cnc(C2=NC(C)(C(C)C)C(=O)N2)c(C(=O)O)c1 (stereo not given),outcome,[1],inactive
same,outcome,[4],inactive
same,outcome,[5],inactive
Cc1c(COC(=O)[C@@H]2[C@H](/C=C(\Cl)C(F)(F)F)C2(C)C)cccc1-c1ccccc1,AC50,[2],21.8 µM (active)
same,AC50,[3],19.8 µM (active)
same,outcome,[1],inactive
same,outcome,[7],inactive
same,AC50,[8],100 µM (active)
same,outcome,[9],inactive
